{"source": "PubChem BioAssay AID743269", "about": "(The Scripps Research Institute Molecular Screening Center, 2014)", "note": "In all, about 370,000 compounds went through this assay and about 2,400 (0.65%) were called active. For the sample, actives were picked, then their nearest neighbours and some compounds at random. Unmarked numbers belong to inactive results.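 How the source made its calls: active means inhibition above the screen-wide mean plus 3 SD (cut at about 13% in these data); inactive means the rest.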", "data": [{"system": "HIV-1 integrase (with human LEDGF/p75)", "test": "blockers of LEDGF/p75-dependent integrase strand transfer – biochemical, TR-FRET, high throughput, primary screen (AID 743269);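 further: signal is the Cy5 over europium emission ratio at 671 and 618 nm; 0% = plate median of compound wells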", "settings": "TR-FRET IN-LEDGF/p75 DNA integration, Eu/Cy5; at 3.7 µM; hits give high values", "values": [{"smiles": "CCOC(=O)[C@]12CCCC3=C1N(CCC3)C(=O)[C@@H](CC(=O)NCC13CC4CC(CC(C4)C1)C3)C2", "inhibition": "0.85%"}, {"smiles": "COC(=O)[C@]12C[C@H](CC(=O)NCC34CC5CC(CC(C5)C3)C4)C(=O)N(Cc3ccc(Cl)cc3Cl)C1=C[C@H](COCc1ccccc1)O[C@@H]2C", "inhibition": "-4.42%"}, {"smiles": "Cc1c(C)c2c(OCC(=O)N[C@@H](C(=O)O)c3ccccc3)cc3c(c2oc1=O)CCC(C)(C)O3", "inhibition": "-4.85%"}, {"smiles": "Cc1ccc(C(=O)NC(=S)Nc2ccc3[nH]c(=O)[nH]c3c2)cc1C", "inhibition": "16.7% (active)"}, {"smiles": "O=C(c1cccc(C(F)(F)F)c1)N1CC[C@H]2[C@H](CCCN2Cc2cc(F)cc(F)c2)C1", "inhibition": "86.5% (active)"}, {"smiles": "CCOC(=O)c1c(C)oc2cc(Sc3ccccc3)c(O)c(O)c12", "inhibition": "23.4% (active)"}, {"smiles": "COc1ccccc1CCNC(=O)C1CCN(c2nc(C)cc(C)n2)CC1", "inhibition": "-0.51%"}, {"smiles": "Cc1csc(=O)n1CCC(=O)OCC(=O)Nc1ccc(N2CCOCC2)cc1", "inhibition": "1.07%"}, {"smiles": "Cc1cc(NS(=O)(=O)c2ccc(NC(=O)CSc3nnc(SCc4ccc(F)cc4)s3)cc2)nc(C)n1", "inhibition": "-3.91%"}, {"smiles": "COc1ccc(C2CC=C(C(=O)O)C(c3ccccc3F)N2S(=O)(=O)c2ccc(C)cc2)cc1OC", "note": "(stereo unspecified)", "inhibition": "-2.7%"}, {"smiles": "Cc1c(C(C)c2ccccc2O)[nH]c2ccccc12", "note": "(stereo unspecified)", "inhibition": "-2.27%"}, {"smiles": "CCC(=O)Nc1ccc2c(c1)C(=O)N(C)[C@@H]1CC[C@@H](CC(=O)NCCc3ccccc3)O[C@H]1CO2", "inhibition": "-2.65%"}, {"smiles": "O=C(Nc1cc(Cl)cc(Cl)c1)OCCN1CCCC12CCC(c1ccccc1)CC2", "note": "(stereo unspecified)", "inhibition": "-0.23%"}, {"smiles": "COc1cc(-c2nnc(NC(=O)CS(=O)(=O)c3ccc(Cl)cc3)o2)cc(OC)c1OC", "inhibition": "15.4% (active)"}, {"smiles": "Nn1c(SCC(=O)Nc2ccc(S(N)(=O)=O)cc2)nnc1-c1n[nH]c2c1CCC2", "inhibition": "5.06%"}, {"smiles": "Cc1ccc(Cn2cc(CN3[C@@H](C)COc4cc(Br)ccc4S3(=O)=O)nn2)cc1", "inhibition": "4.11%"}, {"smiles": "CCOC(=O)c1c(C)oc(C)c(C(=O)OCC)c1=O", "inhibition": "3.08%"}, {"smiles": "CCCCNC(=O)OC1CC2CC1[C@H]1CCCCN1C2=O", "note": "(stereo partly specified)", "inhibition": "25.4% (active)"}, {"smiles": "COc1cc(CCC(=O)OCC(=O)Nc2cccc(S(N)(=O)=O)c2)cc(OC)c1OC", "inhibition": "-0.51%"}, {"smiles": "C[C@@H](NC(=O)c1ccccc1OCC(=O)Nc1ccc(I)cc1)C(=O)N(C)Cc1ccccc1", "inhibition": "-0.62%"}, {"smiles": "CCOc1ccc(Oc2c(Cl)cnn(-c3ccc(C)cc3)c2=O)cc1", "inhibition": "-2.65%"}, {"smiles": "COc1ccc2c(C(C)c3ccc(N)cc3)cn(C)c2c1", "note": "(stereo unspecified)", "inhibition": "3.86%"}, {"smiles": "O=C(CN(C(=O)c1csnn1)c1ccc(Br)cc1)NC1CCCC1", "inhibition": "1.56%"}, {"smiles": "CCN(C(=O)COC(=O)CCC(=O)c1cccs1)C1CCCCC1", "inhibition": "9.09%"}, {"smiles": "Nn1c(SCC(=O)N2c3ccccc3Sc3ccccc32)nnc1-c1n[nH]c2c1CCC2", "inhibition": "-0.96%"}, {"smiles": "COP(=O)(O)CNC(=O)OCc1ccccc1", "inhibition": "2.52%"}, {"smiles": "O=C(NCCCn1ccnc1)c1cc(-c2ccccc2)on1", "inhibition": "1.32%"}, {"smiles": "O=C(OCC(=O)N1CCN(c2ccccc2)CC1)c1ccc([N+](=O)[O-])s1", "inhibition": "16.4% (active)"}, {"smiles": "Cc1cccc(C(=O)Nc2c(-c3ccc(F)cc3)nc3ncccn23)c1", "inhibition": "1.19%"}, {"smiles": "Cc1ccc(NC(=S)NNC(=O)CSc2nnc(SCc3ccccc3Cl)s2)cc1", "inhibition": "3.99%"}, {"smiles": "CCOC(=O)c1cccc(NC(=O)CN(C)S(=O)(=O)c2ccc(-c3cocn3)s2)c1", "inhibition": "2.14%"}, {"smiles": "CCCCOCCCNC(=O)C[C@H]1C[C@@]2(C(=O)OC)C(=C[C@H](C(C)(C)C)O[C@@H]2C)N(CCc2ccc(OC)c(OC)c2)C1=O", "inhibition": "2.16%"}, {"smiles": "C[C@H](C(=O)N(C)c1ccccc1)[C@@H](O)c1ccc2ccccc2c1", "inhibition": "-3.07%"}, {"smiles": "COC(=O)c1ccc(COc2ccc(/C=C/C(=O)c3ccc(OC)c(CSCC(=O)O)c3)cc2OC)cc1", "inhibition": "1.77%"}, {"smiles": "COC(=O)[C@]12C[C@H](CC(=O)NCCCN3CCCC3=O)C(=O)N(CCc3ccc(OC)c(OC)c3)C1=C[C@H](COCc1ccccc1)O[C@@H]2C", "inhibition": "-3.08%"}, {"smiles": "O=C(OC12CCCN(C1)/C(=C/c1cccnc1)C2)C1CCCC1", "note": "(stereo unspecified)", "inhibition": "-0.68%"}, {"smiles": "O=C(Nc1ccccc1F)c1ccccc1-c1ccccc1", "inhibition": "-1.52%"}, {"smiles": "Cc1cc(=O)oc2c3c(cc(OCC(=O)N[C@H](C(=O)O)c4ccccc4)c12)OC(C)(C)CC3", "inhibition": "18.2% (active)"}, {"smiles": "Cc1ccc(C)c(-c2nnc(NC(=O)CS(=O)(=O)c3ccccc3)o2)c1", "inhibition": "-2.12%"}, {"smiles": "COc1ccc(CN2C/C(=C/c3ccccc3)N3C(=O)C[C@@H](c4ccccc4)N=C23)c(OC)c1", "inhibition": "-1.46%"}, {"smiles": "COC(=O)c1cc(OC)c(OC)cc1NC(=O)CSc1ccc(C)cc1", "inhibition": "-3.23%"}, {"smiles": "O=C(O)c1ccc(NN=CC2=C(N3CCOCC3)/C(=C/c3ccccc3)CC2)cc1", "inhibition": "27.7% (active)"}, {"smiles": "CC1(C(=O)NS(=O)(=O)c2ccccc2)CCN1C(=O)Cc1ccc(-c2ccccc2)cc1", "note": "(stereo unspecified)", "inhibition": "19.2% (active)"}, {"smiles": "COc1ccc(S(=O)(=O)N2CCOCC2)cc1C(=O)NC1CCCCC1", "inhibition": "1.4%"}, {"smiles": "CC(C)(C)c1ccc(C(=O)Nc2cc(Cl)c(Br)cc2C(=O)O)cc1", "inhibition": "5.86%"}, {"smiles": "C=CCn1c(=S)[nH]c2scc(-c3ccco3)c2c1=O", "inhibition": "42.3% (active)"}, {"smiles": "CCOC(=O)C1=C(C)NC2=C(C(=O)CC(C)(C)C2)C1c1ccc2c(c1)OCO2", "note": "(stereo unspecified)", "inhibition": "-1.19%"}, {"smiles": "C=CCN1C(=O)[C@@H](CC(=O)N2CCN(C(=O)c3ccco3)CC2)[C@]2(C(=O)OC)CCCCC=C12", "inhibition": "-3.78%"}, {"smiles": "CCCCOCCCNC(=O)C[C@H]1C[C@@]2(C(=O)OC)C(=C[C@H](COCc3ccccc3)O[C@@H]2C)N(Cc2cccc3ccccc23)C1=O", "inhibition": "-2.14%"}, {"smiles": "COc1ccc(NC(=O)N2CCCC2C(=O)NCc2ccccc2Cl)cc1", "note": "(stereo unspecified)", "inhibition": "-4.21%"}, {"smiles": "CN[C@H]1C[C@H]2c3cc(N4CCOCC4)ccc3CCN2C[C@H]1[C@H](C)O", "inhibition": "3.07%"}, {"smiles": "COc1cccc(N2CCN(CC(=O)N(C)Cc3ccc(F)cc3)CC2)c1", "inhibition": "-2.54%"}, {"smiles": "CC(C)(C)C1C/C(=C/c2ccco2)C(=O)/C(=C/c2ccco2)C1", "note": "(stereo unspecified)", "inhibition": "79.5% (active)"}, {"smiles": "CCCCC(=O)N[C@@H]1CC[C@@]23CCCN2C(=O)CCC[C@H]3[C@H]1C", "inhibition": "0.47%"}, {"smiles": "CCOC(=O)c1[nH]c(C)c(C(=O)OCC(=O)N2c3ccccc3CC2C)c1C", "note": "(stereo unspecified)", "inhibition": "0.57%"}, {"smiles": "COc1ccc2c(C)cc(SCC(=O)NCC3CCCO3)nc2c1", "note": "(stereo unspecified)", "inhibition": "5.4%"}, {"smiles": "O=C(NC1CCCCN(Cc2cccc(C(F)(F)F)c2)C1=O)c1ccccc1I", "note": "(stereo unspecified)", "inhibition": "-1.97%"}, {"smiles": "CCOC(=O)c1ccc(NC(=S)N2CCN(c3ccccn3)CC2)cc1", "inhibition": "3.04%"}, {"smiles": "O=C(C1CCN(S(=O)(=O)c2ccccc2)CC1)N1CCN(C2CCCCC2)CC1", "inhibition": "-2.53%"}, {"smiles": "O=C(CN(C(=O)c1nsc(Cl)c1Cl)c1cccc(F)c1)NC1CCCC1", "inhibition": "-3.15%"}, {"smiles": "COc1ccc(CN(CCN2CCOCC2)C(=O)c2ccc(C)cc2)cc1OC", "inhibition": "-0.71%"}, {"smiles": "CCOc1c(Br)cc(/C=C2\\C(=O)N(CCC#N)N=C2C)cc1OC", "inhibition": "36% (active)"}, {"smiles": "CCCNC(=O)Nc1ccc2c(c1)C(=O)N(C)[C@H]1CC[C@H](CC(=O)NCC3CCCCC3)O[C@@H]1CO2", "inhibition": "-2.65%"}, {"smiles": "COc1ccc(-n2c(SCC(=O)Nc3ccccc3-c3ccccc3)nnc2-c2cccnc2)cc1", "inhibition": "-1.52%"}, {"smiles": "COC(=O)c1cc(N2CCNCC2)nc2ccccc12", "inhibition": "-3.62%"}, {"smiles": "Cc1ccc2c(c1)N(CC(=O)N1CCCc3ccccc31)C(=O)C(C)O2", "note": "(stereo unspecified)", "inhibition": "4.28%"}, {"smiles": "Cc1ccccc1NC(=O)C1CCN(c2ncccn2)CC1", "inhibition": "-1.73%"}, {"smiles": "O=C(NCCCc1ccccc1)[C@H](Cc1ccccc1)NC1(C(=O)NCCc2c[nH]c3ccccc23)CCC1", "inhibition": "-0.75%"}, {"smiles": "Cc1ccc(C(=O)N/C(=C/c2cccs2)C(=O)N2CCCCC2)cc1", "inhibition": "33% (active)"}, {"smiles": "O=C(OC1CC2CC1[C@H]1CCCCN1C2=O)N1CCOCC1", "note": "(stereo partly specified)", "inhibition": "-2.09%"}, {"smiles": "O=C(CSc1nc2ccccc2n1Cc1ccccc1)NNC(=S)Nc1ccccc1", "inhibition": "5.2%"}, {"smiles": "COC(=O)[C@]12C[C@H](CC(=O)NCc3ccccc3)C(=O)N(Cc3ccccc3)C1=C[C@H](COCc1ccccc1)O[C@@H]2C", "inhibition": "-1.62%"}, {"smiles": "O=C(NCc1ccco1)C1CCCN(S(=O)(=O)c2ccc(Cl)s2)C1", "note": "(stereo unspecified)", "inhibition": "-0.9%"}, {"smiles": "COc1ccc(-n2c(SCC(=O)Nc3ccc4c(c3)OCCO4)nnc2-c2ccc(Cl)cc2)cc1", "inhibition": "3.45%"}, {"smiles": "CN(C)[C@H]1CCN(c2cccc3c2S(=O)(=O)N2CC[C@H](C2)O3)C1", "inhibition": "2.98%"}, {"smiles": "CCC(NC(=O)C1C2C=CC3(CN(Cc4ccccc4)C(=O)C13)O2)c1ccccc1", "note": "(stereo unspecified)", "inhibition": "-1.5%"}, {"smiles": "COC(=O)[C@@]12CCCCC=C1N(CCc1ccc(Cl)cc1)C(=O)[C@H]2CC(=O)NCc1ccc(OC)c(OC)c1", "inhibition": "2.21%"}, {"smiles": "CCCCCCCCNS(=O)(=O)/C=C/c1cc(C)ccc1CNC(=O)OC(C)(C)C", "inhibition": "-0.25%"}, {"smiles": "O=C(NCc1ccc(Cl)cc1)C1CCCN(c2nc3ccccc3o2)C1", "note": "(stereo unspecified)", "inhibition": "-2.98%"}, {"smiles": "COC(=O)[C@H](C(C)C)N(CCc1cn(Cc2ccccc2)nn1)S(=O)(=O)c1ccc(F)cc1Br", "inhibition": "-1.7%"}, {"smiles": "O=S(=O)(Cc1noc(-c2ccc(OC(F)(F)F)cc2)n1)c1ccc(F)cc1", "inhibition": "0.93%"}, {"smiles": "O=C(NC1CCCCC1)N1CCc2[nH]c3ccccc3c2C1", "inhibition": "35.1% (active)"}, {"smiles": "Cc1c(C#N)c(NC(=O)c2ccccc2)n(Cc2ccccc2)c1C", "inhibition": "0.96%"}, {"smiles": "CCOC(=O)c1ccc(NC(=O)CSc2ncccn2)cc1", "inhibition": "21.2% (active)"}, {"smiles": "O=C(NC1CCC1)c1ccc(C#Cc2cccc(F)c2)c[n+]1[O-]", "inhibition": "-0.89%"}, {"smiles": "CCC(C)[C@@H](C(=O)OC)N(CCc1cn(Cc2ccccc2)nn1)S(=O)(=O)c1ccccc1Br", "note": "(stereo partly specified)", "inhibition": "1.03%"}]}]}
